Our source for the Inhibition values is ChEMBL document CHEMBL1157539, “Thousands of chemical starting points for antimalarial lead identification” (Nature, 2010).

Common to all, as to format: functional
The subject of experiment [1] is Plasmodium falciparum. In words: GSK_TCMDC: Inhibition of Plasmodium falciparum 3D7 in whole red blood cells, using parasite LDH activity as an index of growth. Test compounds present at 2uM.
For experiment [2], the system named is Plasmodium falciparum. Put plainly: GSK_TCMDC: Inhibition of Plasmodium falciparum Dd2 in whole red blood cells, using parasite LDH activity as an index of growth. Test compounds present at 2uM.
The subject of experiment [3] is HepG2. Put plainly: GSK_TCMDC: Percent inhibition of human HepG2 cell line. Test compounds present at 10uM.

For the compound `COc1ccc(-c2cnc3ccc(NCc4ccc(S(N)(=O)=O)cc4)nn23)cn1`, the Inhibition in experiment [1] is reported as 98%; in experiment [2], 98%; in experiment [3], 16%.

`O=C(Nc1ccc(Cn2nc(Cl)c(N3CCCNCC3)cc2=O)cc1)Nc1ccc(-c2ccccc2)cc1.O=C(O)C(F)(F)F`: the Inhibition is recorded as 87% in experiment [1], 36% in experiment [2] and 89% in experiment [3].

Turning to `N#Cc1ccccc1N1CCN(C2CCC(NC(=O)c3n[nH]c4cc(C(F)(F)F)ccc34)CC2)CC1` (stereo unspecified), the Inhibition is reported as 84% in experiment [1], 34% in experiment [2] and 15% in experiment [3].

For the compound `OC1CCC(Nc2ccc3ncc(-c4ccc(Cl)cc4)n3n2)CC1` (stereo unspecified), the Inhibition in experiment [1] is 97%; in experiment [2], 98%; in experiment [3], 57%.

With `Cc1ccc(N2C(=O)C3C(C2=O)C2(c4ccccc4)C(=O)C3(c3ccccc3)C(c3ccccc3)=C2c2ccccc2)cc1` (stereo unspecified), the results for the Inhibition in experiment [1], in experiment [2] and in experiment [3] were 92%, 96% and 17%, respectively.

For the compound `CCCCCCN1CCC(NCc2cccc(-n3ccnc3)c2)CC1.O=C(O)C(F)(F)F`, the Inhibition in experiment [1] is listed as 100%; in experiment [2] it was 100%; in experiment [3], 3%.

As to `O=C(Nc1ccc(-c2nc3ccccc3[nH]2)cc1)c1ccc(N2CCCC2)c([N+](=O)[O-])c1`, the Inhibition in experiment [1] is 100%; in experiment [2] it was 95%; in experiment [3], 43%.

On to `COc1ccc(-c2cccc(NC(=O)c3ccc(Cl)cc3)c2)cc1CN1CCNCC1.O=C(O)C(F)(F)F`, for which the figures for the Inhibition in experiment [1], in experiment [2] and in experiment [3] were 96%, 22% and 52%, respectively.

Turning to `CCc1cn2c3c(cc(C(=O)N[C@@H](Cc4ccccc4)[C@H](O)CNC4CC4)cc13)N(CC)S(=O)(=O)CC2.O=CO`, the Inhibition in experiment [1] is reported as 98%; in experiment [2], 99%; in experiment [3] it was 13%.

Regarding `Cc1[nH]c(C)c(-c2ccc(Oc3ccc(O)cc3)cc2)c(=O)c1Cl`, the values for the Inhibition in experiment [1], in experiment [2] and in experiment [3] were 91%, 87% and 0%, respectively.

As for `O=C(Nc1cccc(CN2CCN(Cc3ccc(O)cc3)CC2)c1)c1ccc(-c2ccccc2)cc1.O=C(O)C(F)(F)F`, the results for the Inhibition in experiment [1], in experiment [2] and in experiment [3] were 100%, 67% and 40%, respectively.

For the compound `c1csc(-c2nc(NCC3CCCO3)ncc2-c2ccsc2)n1` (stereo unspecified), the Inhibition is on record as 89% in experiment [1], 83% in experiment [2] and 0% in experiment [3].

For orientation: Inhibition means the share of the control response that was lost under treatment.
